The record followed here is PubChem BioAssay AID623888 (Vanderbilt Specialized Chemistry Center, 2012).

The target of the assay is Metabotropic glutamate receptor 3 (Rattus norvegicus) (UniProt P31422). Put plainly: PubChem AID 623888. The note with it: HEK/GIRK rat mGlu3, thallium flux fluorescence, Schild, at 30 µM; % glutamate max: glutamate max response with compound, stronger effect = lower value; glutamate response, % max: at 100 µM (top of the series), compound 30 µM.
Sequence of Metabotropic glutamate receptor 3 (Rattus norvegicus) (P31422 whole entry, looked up): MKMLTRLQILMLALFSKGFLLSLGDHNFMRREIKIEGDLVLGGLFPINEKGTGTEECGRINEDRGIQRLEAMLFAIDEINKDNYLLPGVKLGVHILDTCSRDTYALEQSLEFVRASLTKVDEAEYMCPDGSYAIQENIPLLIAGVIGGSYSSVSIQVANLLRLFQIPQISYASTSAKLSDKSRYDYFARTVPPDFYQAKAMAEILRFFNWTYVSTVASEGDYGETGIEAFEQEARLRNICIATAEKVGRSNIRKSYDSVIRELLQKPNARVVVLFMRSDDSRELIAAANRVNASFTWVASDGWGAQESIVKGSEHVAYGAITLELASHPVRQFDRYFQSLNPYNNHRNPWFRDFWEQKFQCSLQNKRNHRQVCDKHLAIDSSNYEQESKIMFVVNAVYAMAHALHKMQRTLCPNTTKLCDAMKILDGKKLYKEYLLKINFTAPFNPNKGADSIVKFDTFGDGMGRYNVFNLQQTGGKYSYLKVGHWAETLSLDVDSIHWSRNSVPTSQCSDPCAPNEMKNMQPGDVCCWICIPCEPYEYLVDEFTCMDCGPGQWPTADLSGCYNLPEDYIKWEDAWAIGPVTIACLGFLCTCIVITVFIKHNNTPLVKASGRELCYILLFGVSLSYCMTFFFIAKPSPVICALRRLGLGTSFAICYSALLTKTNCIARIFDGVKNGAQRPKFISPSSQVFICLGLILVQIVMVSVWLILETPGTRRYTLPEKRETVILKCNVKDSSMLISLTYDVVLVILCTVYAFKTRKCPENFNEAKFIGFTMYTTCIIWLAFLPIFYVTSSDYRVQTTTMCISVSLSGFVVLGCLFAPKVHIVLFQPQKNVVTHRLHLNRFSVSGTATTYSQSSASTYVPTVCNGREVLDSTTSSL

Turning to `COc1ccc(C#Cc2ccc(C(=O)N3CCC[C@@H](CO)C3)cc2)cc1`, the % glutamate max stood at 1.37% and the glutamate response, % max turned out to be 2.62.
